Reference: the supplement of paper PMC6411743
± gives the standard deviation of the averaged measurements. The full data set covers some 5,400 targets. This sample favours those with the largest changes.

Compound: Nc1nc2c(ncn2[C@@H]2O[C@H](COP(=O)(O)OP(=O)(O)OP(=O)(O)O)[C@@H](O)[C@H]2O)c(=O)[nH]1 [guanosine triphosphate]
Experiment: NP40-soluble protein abundance relative to vehicle (solubility fold change) (ratio); higher = more soluble protein in presence of GTP
Method in brief: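 Jurkat crude lysate prepared with a Dounce homogeniser was treated at eight concentrations spanning 0.1 to 10 mM, 10 min at room temperature then 3 min at 37 °C. Solubilisation with 0.8% NP40 and benzonase and ultracentrifugation preceded TMT labelling of the supernatant for LC-MS/MS. Fold change against the detergent-processed vehicle was determined per replicate from vsn-normalised intensities, across three independent experiments.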

Sequence of UniProt Q3LXA3 (Q3LXA3 whole entry, one chain of several): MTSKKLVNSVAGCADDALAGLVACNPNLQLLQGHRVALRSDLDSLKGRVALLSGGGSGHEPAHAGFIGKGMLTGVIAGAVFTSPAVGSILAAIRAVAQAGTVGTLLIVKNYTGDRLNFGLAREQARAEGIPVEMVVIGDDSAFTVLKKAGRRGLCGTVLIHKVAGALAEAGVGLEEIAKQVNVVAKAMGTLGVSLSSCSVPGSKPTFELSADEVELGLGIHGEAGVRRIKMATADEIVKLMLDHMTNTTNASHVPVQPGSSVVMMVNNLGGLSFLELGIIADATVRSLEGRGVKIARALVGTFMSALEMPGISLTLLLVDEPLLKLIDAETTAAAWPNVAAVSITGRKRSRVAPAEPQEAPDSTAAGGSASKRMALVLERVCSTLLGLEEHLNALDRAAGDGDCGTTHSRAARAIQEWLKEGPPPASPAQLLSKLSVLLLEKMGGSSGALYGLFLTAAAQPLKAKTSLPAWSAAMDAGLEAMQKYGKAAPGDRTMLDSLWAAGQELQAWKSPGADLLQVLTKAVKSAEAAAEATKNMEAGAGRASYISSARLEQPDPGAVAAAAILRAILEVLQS
Sequence of UniProt Q9BQ39 (Q9BQ39 whole entry, one chain of several): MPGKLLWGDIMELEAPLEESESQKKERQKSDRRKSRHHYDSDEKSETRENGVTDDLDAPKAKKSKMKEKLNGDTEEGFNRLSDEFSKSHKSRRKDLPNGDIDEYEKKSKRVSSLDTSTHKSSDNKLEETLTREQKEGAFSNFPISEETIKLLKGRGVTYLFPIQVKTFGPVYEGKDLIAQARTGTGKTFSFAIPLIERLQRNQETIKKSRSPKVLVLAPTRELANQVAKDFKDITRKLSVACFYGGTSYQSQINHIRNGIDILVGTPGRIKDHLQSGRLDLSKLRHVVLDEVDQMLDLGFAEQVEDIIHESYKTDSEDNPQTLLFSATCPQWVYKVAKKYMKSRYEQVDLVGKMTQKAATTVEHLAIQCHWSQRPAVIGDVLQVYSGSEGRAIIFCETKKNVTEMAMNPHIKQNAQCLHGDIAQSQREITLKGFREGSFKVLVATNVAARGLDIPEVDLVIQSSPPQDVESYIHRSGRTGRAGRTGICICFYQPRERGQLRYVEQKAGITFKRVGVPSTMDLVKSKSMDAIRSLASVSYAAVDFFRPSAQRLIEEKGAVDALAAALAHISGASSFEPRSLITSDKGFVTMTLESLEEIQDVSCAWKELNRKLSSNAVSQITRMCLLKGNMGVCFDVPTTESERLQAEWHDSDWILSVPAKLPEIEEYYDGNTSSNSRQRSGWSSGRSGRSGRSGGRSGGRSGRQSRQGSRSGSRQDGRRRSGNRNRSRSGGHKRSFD
Sequence of UniProt P56556 (P56556 whole entry, one chain of several): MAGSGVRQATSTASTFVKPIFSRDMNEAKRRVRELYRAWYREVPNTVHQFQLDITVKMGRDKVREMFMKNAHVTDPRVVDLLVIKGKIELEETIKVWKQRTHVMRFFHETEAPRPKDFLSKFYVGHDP
Sequence of UniProt Q15004 (Q15004 whole entry, one chain of several): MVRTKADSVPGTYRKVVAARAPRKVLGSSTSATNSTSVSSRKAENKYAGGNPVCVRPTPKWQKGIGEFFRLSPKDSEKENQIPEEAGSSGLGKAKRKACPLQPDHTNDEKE
Sequence of UniProt Q8NCD3 (Q8NCD3 whole entry, one chain of several): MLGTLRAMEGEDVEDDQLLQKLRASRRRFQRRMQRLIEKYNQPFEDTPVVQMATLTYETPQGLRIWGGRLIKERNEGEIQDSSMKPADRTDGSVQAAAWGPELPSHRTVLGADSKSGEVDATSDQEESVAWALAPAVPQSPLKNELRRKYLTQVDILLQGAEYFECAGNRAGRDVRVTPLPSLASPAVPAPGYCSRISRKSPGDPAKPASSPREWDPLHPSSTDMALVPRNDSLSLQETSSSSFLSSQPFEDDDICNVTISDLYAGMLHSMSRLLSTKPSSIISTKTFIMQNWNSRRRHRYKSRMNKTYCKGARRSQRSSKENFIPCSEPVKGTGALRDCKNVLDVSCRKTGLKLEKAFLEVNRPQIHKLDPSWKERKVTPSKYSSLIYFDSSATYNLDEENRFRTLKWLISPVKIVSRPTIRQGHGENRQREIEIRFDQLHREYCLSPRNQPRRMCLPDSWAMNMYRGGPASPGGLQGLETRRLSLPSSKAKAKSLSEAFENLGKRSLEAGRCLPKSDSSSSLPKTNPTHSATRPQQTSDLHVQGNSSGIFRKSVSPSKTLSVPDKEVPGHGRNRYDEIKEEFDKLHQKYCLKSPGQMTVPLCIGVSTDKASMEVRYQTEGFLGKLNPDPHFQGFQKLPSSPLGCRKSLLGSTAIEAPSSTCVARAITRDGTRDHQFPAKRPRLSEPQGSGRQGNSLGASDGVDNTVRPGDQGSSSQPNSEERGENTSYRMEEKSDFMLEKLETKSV
Sequence of UniProt Q96SY0 (Q96SY0 whole entry, one chain of several): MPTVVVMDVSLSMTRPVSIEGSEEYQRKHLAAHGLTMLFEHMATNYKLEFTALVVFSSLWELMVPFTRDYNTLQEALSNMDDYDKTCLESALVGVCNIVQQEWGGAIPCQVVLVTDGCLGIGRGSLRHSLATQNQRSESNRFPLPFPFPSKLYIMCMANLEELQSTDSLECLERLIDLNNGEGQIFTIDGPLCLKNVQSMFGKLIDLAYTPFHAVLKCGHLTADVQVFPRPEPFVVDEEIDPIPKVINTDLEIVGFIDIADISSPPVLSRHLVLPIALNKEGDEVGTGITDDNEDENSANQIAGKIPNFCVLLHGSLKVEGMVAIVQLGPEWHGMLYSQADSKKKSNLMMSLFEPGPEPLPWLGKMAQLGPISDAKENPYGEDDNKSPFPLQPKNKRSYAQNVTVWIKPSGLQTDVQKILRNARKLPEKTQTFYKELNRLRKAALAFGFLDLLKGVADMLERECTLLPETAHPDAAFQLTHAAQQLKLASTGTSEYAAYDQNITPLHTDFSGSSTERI
Sequence of UniProt P08069 (P08069 whole entry, looked up, one chain of several): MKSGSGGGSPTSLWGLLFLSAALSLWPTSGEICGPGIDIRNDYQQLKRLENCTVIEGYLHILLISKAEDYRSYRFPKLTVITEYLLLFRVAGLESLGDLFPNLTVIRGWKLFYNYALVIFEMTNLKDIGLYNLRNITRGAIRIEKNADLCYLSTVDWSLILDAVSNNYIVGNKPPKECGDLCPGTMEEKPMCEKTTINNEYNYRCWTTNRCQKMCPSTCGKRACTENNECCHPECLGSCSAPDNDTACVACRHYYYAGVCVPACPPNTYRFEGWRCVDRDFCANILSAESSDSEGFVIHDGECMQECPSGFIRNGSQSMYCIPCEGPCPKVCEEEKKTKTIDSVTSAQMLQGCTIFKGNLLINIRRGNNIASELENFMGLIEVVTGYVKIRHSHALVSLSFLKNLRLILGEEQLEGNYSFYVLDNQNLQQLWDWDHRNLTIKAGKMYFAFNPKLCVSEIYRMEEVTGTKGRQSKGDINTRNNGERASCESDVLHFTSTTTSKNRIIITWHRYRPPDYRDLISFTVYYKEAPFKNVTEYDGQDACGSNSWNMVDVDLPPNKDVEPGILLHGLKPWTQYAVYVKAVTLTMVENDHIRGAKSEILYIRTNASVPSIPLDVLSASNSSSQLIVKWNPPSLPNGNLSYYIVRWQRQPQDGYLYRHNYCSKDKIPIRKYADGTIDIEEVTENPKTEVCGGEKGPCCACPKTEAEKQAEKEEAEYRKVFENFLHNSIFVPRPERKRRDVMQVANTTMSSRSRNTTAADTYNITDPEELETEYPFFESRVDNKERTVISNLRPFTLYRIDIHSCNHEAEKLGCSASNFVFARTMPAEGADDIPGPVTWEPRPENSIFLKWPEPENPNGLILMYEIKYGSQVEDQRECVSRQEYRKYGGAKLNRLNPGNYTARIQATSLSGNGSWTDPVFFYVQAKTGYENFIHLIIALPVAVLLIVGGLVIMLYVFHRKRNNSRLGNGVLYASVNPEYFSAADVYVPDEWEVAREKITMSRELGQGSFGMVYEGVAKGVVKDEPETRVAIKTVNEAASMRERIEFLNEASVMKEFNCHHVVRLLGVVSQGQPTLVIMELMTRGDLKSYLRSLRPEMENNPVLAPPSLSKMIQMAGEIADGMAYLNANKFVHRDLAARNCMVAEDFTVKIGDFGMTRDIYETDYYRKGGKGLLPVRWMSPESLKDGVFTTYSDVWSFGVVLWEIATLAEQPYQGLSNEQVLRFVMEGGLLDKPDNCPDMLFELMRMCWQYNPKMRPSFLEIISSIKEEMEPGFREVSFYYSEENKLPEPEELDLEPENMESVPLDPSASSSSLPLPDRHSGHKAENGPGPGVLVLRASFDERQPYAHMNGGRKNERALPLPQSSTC
Sequence of UniProt Q6UW02 (Q6UW02 whole entry, one chain of several): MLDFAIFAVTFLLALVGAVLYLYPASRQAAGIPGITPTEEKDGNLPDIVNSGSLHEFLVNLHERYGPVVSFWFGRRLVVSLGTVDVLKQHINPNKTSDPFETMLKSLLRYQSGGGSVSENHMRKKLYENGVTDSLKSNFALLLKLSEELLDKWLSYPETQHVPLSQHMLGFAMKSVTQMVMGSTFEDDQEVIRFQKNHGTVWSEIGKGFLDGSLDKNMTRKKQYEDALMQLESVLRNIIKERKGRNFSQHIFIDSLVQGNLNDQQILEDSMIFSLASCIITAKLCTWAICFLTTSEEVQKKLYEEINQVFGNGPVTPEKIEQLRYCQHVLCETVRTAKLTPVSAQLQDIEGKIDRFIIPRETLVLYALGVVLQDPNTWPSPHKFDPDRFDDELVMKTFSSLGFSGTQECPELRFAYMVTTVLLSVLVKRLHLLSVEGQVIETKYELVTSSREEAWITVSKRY
Sequence of UniProt Q9BTT0 (Q9BTT0 whole entry, one chain of several): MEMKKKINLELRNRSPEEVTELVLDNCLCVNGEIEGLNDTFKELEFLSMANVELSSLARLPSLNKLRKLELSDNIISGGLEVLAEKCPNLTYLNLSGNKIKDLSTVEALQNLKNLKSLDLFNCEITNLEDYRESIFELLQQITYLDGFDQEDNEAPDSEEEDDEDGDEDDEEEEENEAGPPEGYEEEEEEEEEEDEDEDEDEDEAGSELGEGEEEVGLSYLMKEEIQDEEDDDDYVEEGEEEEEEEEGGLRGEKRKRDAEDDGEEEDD

Target	NP40-soluble protein abundance (concentration: 0.1mM)	NP40-soluble protein abundance (concentration: 0.5mM)	NP40-soluble protein abundance (concentration: 1mM)	NP40-soluble protein abundance (concentration: 2mM)	NP40-soluble protein abundance (concentration: 4mM)	NP40-soluble protein abundance (concentration: 6mM)	NP40-soluble protein abundance (concentration: 8mM)	NP40-soluble protein abundance (concentration: 10mM)
A8MXF6|B7ZBD5|Q9UBK7|Q9UBK7-2|Q9UBK7-3|Q9UNT1|Q9UNT1-2|Q9UNT1-3 (UniProt Q9UNT1+Q9UBK7+B7ZBD5+A8MXF6)	1.03 ± 0.038	1.03 ± 0.035	1.02 ± 0.032	1.01 ± 0.084	0.947 ± 0.046	0.955 ± 0.071	0.949 ± 0.053	0.94158 ± 0.00038
C9IY68|C9J384|Q9BQ75|Q9BQ75-2 (UniProt Q9BQ75)	0.945 ± 0.058	1.03 ± 0.083	1.06 ± 0.071	1.1 ± 0.058	1.17 ± 0.069	1.22 ± 0.094	1.23 ± 0.12	1.31 ± 0.04
A0A087WT99|Q9H0W9|Q9H0W9-2|E9PPB5|E9PQS1 (UniProt Q9H0W9)	0.993 ± 0.094	0.942 ± 0.069	0.925 ± 0.048	0.899 ± 0.068	0.872 ± 0.058	0.897 ± 0.087	0.901 ± 0.11	0.848 ± 0.053
C9JWC4|Q8NCD3|Q8NCD3-2|Q8NCD3-3 (UniProt Q8NCD3)	1.07 ± 0.053	1.12 ± 0.041	1.15 ± 0.069	1.18 ± 0.025	1.19 ± 0.15	1.18 ± 0.067	1.2 ± 0.055	1.13 ± 0.081
H0YKX3|Q15004 (UniProt Q15004)	1.03 ± 0.086	1.04 ± 0.062	1.07 ± 0.081	1.04 ± 0.12	0.957 ± 0.13	0.982 ± 0.15	1.19 ± 0.031	1.09 ± 0.039
B4DJL6|Q96SY0|B4DVT3|H3BRY6|Q96SY0-3|Q96SY0-4 (UniProt Q96SY0)	1.03 ± 0.049	1.03 ± 0.035	1.03 ± 0.064	1.07 ± 0.051	1.03 ± 0.058	1.09 ± 0.025	1.07 ± 0.086	1.05 ± 0.066
A0A0C4DGS0|P56556 (UniProt P56556)	0.947 ± 0.069	0.934 ± 0.051	1.05 ± 0.1	1.08 ± 0.12	1.09 ± 0.17	1.02 ± 0.093	0.939 ± 0.064	1.01 ± 0.1
A0A087WUL0|Q3LXA3 (UniProt Q3LXA3)	0.988 ± 0.11	0.963 ± 0.11	0.978 ± 0.14	0.928 ± 0.12	0.948 ± 0.11	0.96 ± 0.16	0.96 ± 0.1	0.951 ± 0.097
B9ZVT1|Q8IXT5 (UniProt Q8IXT5)	1.02 ± 0.081	1.13 ± 0.19	1.21 ± 0.078	1.28 ± 0.25	1.29 ± 0.29	1.3 ± 0.32	1.45 ± 0.47	1.48 ± 0.39
A0A087WVC1|Q9BQ39 (UniProt Q9BQ39)	1.19 ± 0.051	1.25 ± 0.055	1.4 ± 0.089	1.89 ± 0.23	2.57 ± 0.26	3.29 ± 0.3	3.85 ± 0.56	4.45 ± 0.47
E9PPH5|Q9BTT0|Q9BTT0-3 (UniProt Q9BTT0)	0.838 ± 0.058	0.874 ± 0.062	0.978 ± 0.05	0.94 ± 0.045	0.937 ± 0.056	0.946 ± 0.037	0.958 ± 0.038	1.08 ± 0.079
C9J5X1|P08069 (UniProt P08069)	1.04 ± 0.13	1.04 ± 0.13	1.15 ± 0.11	0.987 ± 0.07	1 ± 0.086	1.05 ± 0.1	1.07 ± 0.14	1.04 ± 0.2
E9PHG5|Q6UW02|Q6UW02-2 (UniProt Q6UW02)	1.1 ± 0.21	1.04 ± 0.17	1.01 ± 0.075	1.04 ± 0.061	0.955 ± 0.16	0.984 ± 0.14	0.882 ± 0.25	0.884 ± 0.14
